Test results published in ChEMBL document CHEMBL3988442, “University of Dundee, Small-Polar-MMV Screening Library” (2021).

What follows are molecules tested against AMP-activated protein kinase, AMPK (Homo sapiens) (UniProt P54646+O43741+P54619+Q9UGJ0+Q9Y478+Q13131+Q9UGI9) (assay: AMP-dependent Kinase enzyme assay. An in vitro enzyme assay that detects ADP turnover that is directly proportional to AMPK activity. This uses naive AMPK that is activated during the assay with MK-8722). Conditions: 30 µM.
Format: functional
Parameters: scale not given: direction of the effect not stated beside the values

Question: For `CC(C)c1cc(NCc2csc(C(C)C)n2)nc(N)n1`, which Percent Effect is on record?
Answer: The Percent Effect was -7.72%.

Question: How did the Percent Effect turn out when `OCc1cccc(OCc2ccon2)c1` was run?
Answer: The Percent Effect was 4.35%.

Question: With `Cc1noc(C)c1CC(=O)N[C@@H]1CC[C@@H](Oc2ccccc2)[C@@H]1O` as the molecule, how does the Percent Effect read?
Answer: Its Percent Effect is 5.13%.

Question: How did the Percent Effect turn out when `CN(C(=O)c1ccccc1N(C)S(C)(=O)=O)c1ccc(C(C)(C)C)cc1` was run?
Answer: The Percent Effect was 6.59%.

Question: Which Percent Effect does the source give for `CN(Cc1cn(C2CCNCC2)nn1)CC1CCCO1` (stereo not given) here?
Answer: The Percent Effect was 3.31%.

Question: With `CC(C)c1nnc(CN2CC(n3cccn3)C2)o1` as the molecule, how does the Percent Effect read?
Answer: The Percent Effect was -4.54%.

Question: With `CSC1(CNC(=O)N(C)Cc2sccc2C)CCOCC1` as the molecule, how does the Percent Effect read?
Answer: The Percent Effect was -7.94%.

Question: How did the Percent Effect turn out when `O=C(NC1CCN(c2ccccc2OC(F)F)C1)c1cccnc1` (stereo not given) was run?
Answer: Its Percent Effect is -0.669%.

Question: How did the Percent Effect turn out when `Cc1noc(C2CCN(Cn3cc(Cl)cn3)CC2)n1` was run?
Answer: Its Percent Effect is 2.75%.

Question: How did the Percent Effect turn out when `CC(c1ccon1)N(C)S(=O)(=O)NCc1ccccc1` (stereo not given) was run?
Answer: The Percent Effect was 2.51%.

Question: With `Cc1n[nH]c(C)c1CCNC(=O)Nc1ccc2c(c1)COC2` as the molecule, how does the Percent Effect read?
Answer: Its Percent Effect is 11.6%.

Question: Which Percent Effect does the source give for `NC(=O)C1Cc2ccccc2CN1CCC(=O)N1CCc2ccccc21` (stereo not given) here?
Answer: The Percent Effect was -3.92%.

Question: How did the Percent Effect turn out when `COCCNC(=O)NCc1ccc(-n2ccc(C(F)(F)F)n2)cc1` was run?
Answer: Its Percent Effect is -8.71%.

Question: Which Percent Effect does the source give for `CCCNc1cc(-c2c[nH]nc2C2CCN(C(=O)C3CCC3)C2)ccn1` (stereo not given) here?
Answer: The Percent Effect was 43.5%.

Question: With `Cc1csc(CCNC(=O)N2CCC(C(N)=O)CC2)n1` as the molecule, how does the Percent Effect read?
Answer: Its Percent Effect is -10.8%.

Question: With `O=C(O)c1cn(CC2CCCN(c3nc4ccccc4s3)C2)nn1` (stereo not given) as the molecule, how does the Percent Effect read?
Answer: The Percent Effect was -1.06%.

Question: `O=C(NCc1ccco1)N1CCOC(c2ccccc2Cl)C1` (stereo not given) was tested. Which Percent Effect did it give?
Answer: Its Percent Effect is 3.01%.

Question: For `Cc1cc(CC(C)NC(=O)c2n[nH]c3c2CCC3)n[nH]1` (stereo not given), which Percent Effect is on record?
Answer: The Percent Effect was 3.64%.

Question: `COc1ccc(-n2cccn2)c(CN2CCOCC(CN(C)C)C2)c1` (stereo not given) was tested. Which Percent Effect did it give?
Answer: The Percent Effect was 1.67%.

Question: Which Percent Effect does the source give for `O=C(NC1CCN(Cc2ccc(F)cc2)CC1)c1ccc2c(c1)CCC2` here?
Answer: The Percent Effect was -2.43%.

Question: With `Cc1cc(NC(=O)NCCC(=O)N2CCCc3ccccc32)no1` as the molecule, how does the Percent Effect read?
Answer: The Percent Effect was -0.372%.

Question: Which Percent Effect does the source give for `NC1CCc2nc(-c3ccncc3)nc(Nc3cccc(F)c3)c2C1` (stereo not given) here?
Answer: The Percent Effect was -70.9%.

Question: How did the Percent Effect turn out when `Cc1cc(-c2cnc(N3CCN(C)CC3)nc2C(C)C)on1` was run?
Answer: The Percent Effect was 16.2%.

Question: `CSCc1noc(-c2ccc(C)c(N3CCNC3=O)c2)n1` was tested. Which Percent Effect did it give?
Answer: Its Percent Effect is 13.8%.

Question: For `CN(Cc1cc(Br)c2c(c1)OCO2)Cc1cscn1`, which Percent Effect is on record?
Answer: The Percent Effect was -9.1%.

Question: For `O=C(c1cnnn1-c1ccccc1)N1CCCC(c2ccn[nH]2)C1` (stereo not given), which Percent Effect is on record?
Answer: Its Percent Effect is -5.43%.

Question: With `CN1CCN(CC2(O)CCCN(S(=O)(=O)c3cn[nH]c3)CC2)CC1` (stereo not given) as the molecule, how does the Percent Effect read?
Answer: Its Percent Effect is 13%.

Question: For `CCC(O)Cn1nc(-c2ccc(C(=O)O)cc2)cc1-c1ccc(F)cc1` (stereo not given), which Percent Effect is on record?
Answer: The Percent Effect was 12%.

Question: With `CCCn1cc(-c2cc(C(=O)N(C)C)c3ccc(C)cc3n2)cn1` as the molecule, how does the Percent Effect read?
Answer: Its Percent Effect is 11.6%.

Question: For `CC(C)[C@H]1CN(Cc2nccn2C)C[C@@H]1NC(=O)CCS(C)(=O)=O`, which Percent Effect is on record?
Answer: Its Percent Effect is 1.59%.

Question: Which Percent Effect does the source give for `COc1ccc(NC(=O)N2CCC(CSC)C2)cc1C` (stereo not given) here?
Answer: The Percent Effect was -6.6%.

Question: `CSCCC(NC(N)=O)C(=O)NCc1cnn(-c2ccccc2)c1` (stereo not given) was tested. Which Percent Effect did it give?
Answer: The Percent Effect was -5.05%.

Question: Which Percent Effect does the source give for `COCCNc1ccc(CC2CCCN(C3CCCC3)C2)nn1` (stereo not given) here?
Answer: Its Percent Effect is 4.32%.

Question: Which Percent Effect does the source give for `CC(C)(C)c1noc(CCCC(=O)N2CCNC(=O)C2)n1` here?
Answer: Its Percent Effect is -8.74%.

Question: With `Cc1nc(CN(C)c2nccc(C(F)(F)F)n2)cs1` as the molecule, how does the Percent Effect read?
Answer: Its Percent Effect is 5.48%.

Question: For `CS(=O)(=O)N1CCN(C(=O)c2cncs2)CC(C(N)=O)C1` (stereo not given), which Percent Effect is on record?
Answer: The Percent Effect was 9.41%.

Question: `Cn1cc(CN2CCOC(c3cccc(-c4cncnc4)n3)C2)cn1` (stereo not given) was tested. Which Percent Effect did it give?
Answer: The Percent Effect was 11.3%.

Question: `Cc1ncsc1C(=O)N[C@@H](Cc1ccccc1)C(N)=O` was tested. Which Percent Effect did it give?
Answer: Its Percent Effect is 8.09%.

Question: With `N#Cc1cccnc1NCc1cccnc1N1CCCCC1` as the molecule, how does the Percent Effect read?
Answer: Its Percent Effect is 7.89%.

Question: Which Percent Effect does the source give for `Cc1cn[nH]c1C1COCCN1Cc1ccsc1` (stereo not given) here?
Answer: Its Percent Effect is 14.3%.
